Assay outcomes (PubChem)
697 NFkB inh = lowers PMA/ionomycin-induced NF-kB signal in 697 B cells | 330,000 compounds, 0.33% hits | 697 B-cell NF-kB luciferase reporter, 16 h | inhibition, % at 4 µM; in the data active = inhibition above about 35%
Jurkat NFkB inh = inhibitors of the PMA/ionomycin-induced NF-kB reporter in Jurkat cells. PMA/ionomycin-induced NF-kB luciferase reporter, luminescence. 330,000 compounds, 0.53% hits. inhibition, % at 4 µM. AID 435003; in the data active = inhibition above about 50%
Mdm2-MdmX inh = disrupts the human Mdm2-MdmX interaction; O15151+Q00987; SaOS-2 split-luciferase Mdm2/MdmX complementation, luminescence; inhibition, % at 8 µM; 330,000 compounds, 3% hits;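 active = inhibition of at least 50% at 8 µM in the primary screen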
Target sequence (O15151 whole entry, looked up): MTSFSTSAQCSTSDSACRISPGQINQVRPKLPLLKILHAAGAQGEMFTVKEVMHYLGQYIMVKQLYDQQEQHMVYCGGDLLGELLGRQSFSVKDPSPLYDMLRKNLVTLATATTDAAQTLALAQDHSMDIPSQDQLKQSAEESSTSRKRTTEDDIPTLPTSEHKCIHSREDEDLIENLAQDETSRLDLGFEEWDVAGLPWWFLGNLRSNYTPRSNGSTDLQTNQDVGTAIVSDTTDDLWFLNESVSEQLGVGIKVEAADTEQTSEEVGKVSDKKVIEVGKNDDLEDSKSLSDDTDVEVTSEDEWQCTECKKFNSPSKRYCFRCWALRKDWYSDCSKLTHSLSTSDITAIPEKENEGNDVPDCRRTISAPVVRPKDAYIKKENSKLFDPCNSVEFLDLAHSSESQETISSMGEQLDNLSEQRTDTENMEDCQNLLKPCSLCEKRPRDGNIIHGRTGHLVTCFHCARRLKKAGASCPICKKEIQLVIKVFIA
Target sequence (Q00987 whole entry, looked up): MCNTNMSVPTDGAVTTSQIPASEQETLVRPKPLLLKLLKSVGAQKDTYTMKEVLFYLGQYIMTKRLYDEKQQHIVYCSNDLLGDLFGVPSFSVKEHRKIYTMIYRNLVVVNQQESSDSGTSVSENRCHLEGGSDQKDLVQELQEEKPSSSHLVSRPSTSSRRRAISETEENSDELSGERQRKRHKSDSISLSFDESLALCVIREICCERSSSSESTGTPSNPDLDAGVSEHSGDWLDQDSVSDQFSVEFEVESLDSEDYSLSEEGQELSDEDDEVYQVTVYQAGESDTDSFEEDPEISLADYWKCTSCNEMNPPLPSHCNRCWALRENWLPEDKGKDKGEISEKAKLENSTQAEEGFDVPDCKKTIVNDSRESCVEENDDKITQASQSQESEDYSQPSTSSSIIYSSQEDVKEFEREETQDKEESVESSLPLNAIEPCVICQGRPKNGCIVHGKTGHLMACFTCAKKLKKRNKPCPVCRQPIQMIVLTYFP
aSyn UTR inh = MLPCN primary screen, SNCA 5' untranslated region; alpha-synuclein 5'UTR reporter, inhibitor activity; 300,000 compounds, 0.82% hits; inhibition, % (tested at 7.5 µM); in the data active = inhibition above about 60%;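 also: H4 neuroglioblastoma cells stably carrying SNCA 5'UTR luciferase fusion; 0% = DMSO wells and 100% = positive control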
KLF5 inhibitor = suppresses KLF5 promoter-driven expression; DLD-1 KLF5 promoter-luciferase reporter, luminescence; inhibition, % at 5 µM; 290,000 compounds, 0.23% hits; AID 1700;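 active = inhibition above a per-plate limit of that plate's mean compound inhibition plus 3 SD, cut at about 60% in these data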;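 also: 0% = DMSO wells and 100% = LY294002 at 200 µM; higher means less KLF5 promoter-driven luciferase light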
Gli-Sufu antag = antagonists of Gli-Sufu signaling; Sufu-KO-LIGHT fibroblasts, Gli luciferase reporter luminescence; inhibition, % at 5 µM; 340,000 compounds, 0.74% hits; AID 588413;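 active = inhibition above about 55%, limit read from the data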;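 also: 0% = DMSO-treated cells and 100% = wells with medium but no cells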
Jurkat NFkB conf = inhibitors of the PMA/ionomycin-induced NF-kB reporter in Jurkat cells, retest. 2,700 compounds, 27% hits. shares compounds with Jurkat NFkB inh. inhibition, % at 4 µM. Jurkat NF-kB luciferase, 16 h;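 active = inhibition reaching about 45% at 4 µM in either replicate, limit read from the data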;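 also: plate controls were PMA/ionomycin stimulated DMSO wells for no effect and unstimulated DMSO wells for full effect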
An asterisk follows results filed as active; . = not tested or not shown. The list is not random: actives were taken first. Their share in the collection is about 4.1%.

SMILES	697 NFkB inh	Jurkat NFkB inh	Mdm2-MdmX inh	aSyn UTR inh	KLF5 inhibitor	Gli-Sufu antag	Jurkat NFkB conf
Cc1ccc2oc(=O)c3cc(C(=O)NCCCN4CCCCCC4)sc3c2c1	-6.2	-2.4	14.3	-21.6	10.1	-19.0	.
COc1cc(C(=O)OCCc2cc3ccccc3c(=O)o2)cc(OC)c1OC	-73.5	58.2*	48.2	.	.	5.2	57.8*
COC(=O)N/N=C/c1cc(N=Nc2ccccc2Cl)ccc1O	-4.4	4.3	16.9	-27.3	-35.7	-44.0	.
CN(C)c1ccc(N=Nc2cccc(F)c2)cc1	-90.4	-244.3	-182.9	-106.5	-98.4	-34.5	-102.1
NC(=S)N=Nc1c(O)n(Cc2ccc(Br)cc2)c2ccccc12	-34.9	60.0*	48.4	64.4*	-5.3	17.8	11.6
Cc1c(/C=C2\SC(=O)N(CC(=O)Nc3ccc4c(c3)OCO4)C2=O)c2ccccc2n1C	8.9	11.8	39.4	5.1	-22.0	47.6	.
CC(C)c1nc2cc(C(=O)N3CCNC(=O)C3c3cccc(F)c3)ccc2o1 (stereo not given)	-5.4	-5.5	-26.8	-4.9	-11.1	-2.9	.
CCOC(=O)c1ccc2nc(NC(=O)C(C)C)sc2c1	-128.1	-118.0	-88.3	-112.6	-127.5	-95.2	.
Cc1cccn2cc(-c3ccc(Cl)cc3)nc12	-240.7	-194.4	-108.2	-39.3	-147.4	-118.6	-110.8
Cn1c(-c2ccc(F)c(F)c2)cc2onc(-c3ccccc3)c2c1=O	-183.4	-179.7	-236.3	.	.	-126.6	-94.2
COc1ccc(C(=O)CN2Cc3ccccc3C2=N)cc1	-202.1	-156.7	-144.1	-19.3	-163.4	-54.4	-76.0
CC(C)c1[nH]nc2c1C(c1cccnc1)C(C#N)=C(N)O2 (stereo not given)	-1.1	-2.1	8.8	-5.6	-11.4	4.9	.
O=C(Nc1ccc2nn(-c3ccccc3)nc2c1)c1cccnc1	-37.1	-56.2	-25.2	.	-74.8	-21.4	.
COc1cc(C(=O)Nc2ccc(S(=O)(=O)N3CCOCC3)cc2)c([N+](=O)[O-])cc1OC	-28.3	-20.9	-6.3	16.0	-18.1	-4.6	.
Cc1ccc(-c2cn3cccc(C)c3n2)cc1	.	.	.	-75.3	-93.1	-2.1	.
NC(=O)C1CCN(C(=O)c2ccc3c(=O)n(Cc4ccco4)c(SCc4ccc([N+](=O)[O-])cc4)nc3c2)CC1	32.0	11.3	30.9	8.3	0.9	22.9	.
CC(C)n1cnnc1SCC(=O)NNC(=O)COc1ccc(Cl)cc1	11.5	1.7	9.2	16.3	.	-3.4	.
Cc1ccc(CNc2ccc3c(c2)ncn3C(C)(C)C)cc1	-160.5	-161.4	-203.7	-97.4	-177.4	-80.3	-21.8
CC(=O)c1ccc(NC(=O)Nc2ccc(Cl)cc2)cc1	-128.5	-152.7	-74.2	-192.6	-140.2	-66.7	-84.5
O=C(Nc1ccc(N2CCOCC2)cc1)c1ccc(Cl)c(S(=O)(=O)N2CCCCC2)c1	26.7	50.9*	6.8	.	.	39.3	56.8*
Cc1cccc(NC(=O)COC(=O)c2ccccn2)c1	0.4	6.4	1.1	-2.6	-27.2	-24.2	.
COc1ccccc1NC1=CC(=O)CC(c2ccccc2)C1 (stereo not given)	-29.1	51.8*	29.1	-19.2	-6.0	11.7	12.1
C/C(=N/Nc1ncc(Br)cn1)c1ccc(Br)cc1	-45.1	-33.0	13.6	-20.3	-43.4	-0.1	.
COc1ccc(N2CC(C(=O)Nc3ccccc3N3CCCC3)CC2=O)c(OC)c1 (stereo not given)	-7.9	57.9*	48.5	-24.3	.	-4.0	12.6
CC(=O)N1CCN(S(=O)(=O)c2cccc(C(=O)NCCC3=CCCCC3)c2)CC1	-10.1	-12.2	-29.8	5.4	.	13.4	.
SMILES	697 NFkB inh	Jurkat NFkB inh	Mdm2-MdmX inh	aSyn UTR inh	KLF5 inhibitor	Gli-Sufu antag	Jurkat NFkB conf
Cc1ccc(-c2csc(NC(CO)c3nc4ccccc4n3CCOCCO)n2)cc1 (stereo not given)	-7.8	-5.5	-8.1	-71.4	.	2.2	.
Cn1c(C(=O)OC(C(=O)NCc2ccco2)c2ccncc2)cc2sccc21 (stereo not given)	15.0	-0.1	-4.1	-16.9	-29.2	1.3	.
COc1cccc(CN(C)C(=O)c2ccc(OCC(=O)Nc3cccc(C(F)(F)F)c3)c(OC)c2)c1	-35.2	55.8*	34.6	34.4	.	11.4	61.5*
CCCN1CCC(=NNc2ccc(S(=O)(=O)N(CC)CC)cc2[N+](=O)[O-])CC1	-11.7	58.8*	39.6	78.9*	-3.9	-4.7	-6.8
Cc1ccc(C(=O)CCC(=O)OCC(=O)N(CC(C)C)c2c(N)n(Cc3ccccc3)c(=O)[nH]c2=O)cc1	-3.8	9.1	21.8	11.7	.	-19.2	.
CSc1cc(-c2ccccc2)n(Cc2ccccc2Cl)c(=O)c1C#N	-27.7	64.4*	42.8	-38.5	-2.8	-0.2	9.2
Cc1ccc(Nc2nc(N)c3ccccc3n2)cc1C	-248.0	-165.6	-216.3	46.3	21.8	-3.1	-119.7
CCOc1cc(Br)ccc1S(=O)(=O)NCc1ccccc1	-5.8	8.2	10.4	-17.4	-6.0	-14.1	.
CO/N=C/C1CCN(c2ncc(C(F)(F)F)cc2Cl)C1=O (stereo not given)	11.9	-6.0	-20.8	7.0	6.0	-11.1	.
Cc1ccc2c(Cl)c(C(=O)NCC3CCCO3)sc2c1 (stereo not given)	-125.0	-158.7	-166.9	-137.3	-112.4	-45.2	-45.9
NNC(=O)COc1ccccc1F	-0.6	96.2*	5.9	-6.8	6.2	-1.3	2.5
O=C(NCc1ccco1)C1CC(c2ccc(Cl)c(Cl)c2)=NO1 (stereo not given)	2.6	51.9*	35.1	3.2	-13.0	-3.5	15.4
Cc1nc(NC(=O)c2csc3ccccc23)sc1C	-145.3	-164.7	-201.9	-141.2	-130.8	-63.6	-128.8
O=C(Nc1ccc(N2CCCC2)c(Cl)c1)c1ccco1	-198.2	-165.1	-128.2	-113.2	-149.4	-82.9	-25.1
Cc1ncc([N+](=O)[O-])n1S(=O)(=O)c1cc(Cl)ccc1Cl	6.7	-14.8	8.6	13.6	-12.7	-7.8	.
Cc1ccc(Oc2ccc(OCC(=O)Nc3ccncc3)cc2)cc1	23.1	65.4*	28.5	.	.	.	77.4*
COc1ccc(-c2ccc(=O)n(CC(=O)NCC3COCCO3)n2)cc1 (stereo not given)	-7.0	2.1	9.7	0.2	.	-2.8	.
C[C@@H]1C2CC(C/C2=N\NC(=O)c2ccncc2)C1(C)C (stereo not given in full)	-13.7	-7.0	20.3	4.9	-12.6	-13.4	.
O=C(Cc1ccccc1)NCc1ccc(-n2cccc2)cc1	-36.4	53.9*	46.4	-20.6	-19.8	-16.1	13.8
COc1cccc(/C=C/C(=O)OCC(=O)c2ccc(S(=O)(=O)N3CCCCC3)cc2)c1OC	-2.5	-5.1	12.9	-4.8	.	-5.9	.
COc1ccc(C)cc1NC(=O)CSc1nnc(-c2ccc(Br)cc2)o1	4.3	-26.0	-62.0	-54.7	-1.9	-4.6	.
COc1ccc(C2CC(c3ccccc3OC(C)=O)=NN2C(=O)/C=C/c2ccccc2)cc1OC (stereo not given)	0.3	12.1	41.4	26.1	-30.5	8.0	.
O=C(Nc1cccnc1)c1ccc(COc2cc(Cl)ccc2Cl)o1	-1.3	57.0*	0.4	3.0	3.6	23.5	8.3
Cc1cccc(NC(=O)c2cc3ccccc3o2)c1	-50.0	-172.9	-177.7	-271.9	-147.8	-88.3	-96.4
